Assay results as given in the supplement of paper PMC12669032.

How the values were obtained:
Assay in all cases: growth AUC relative to DMSO control (median of replicates) (fraction); higher = more growth (less inhibition), active = hit call of the paper
Details in all cases: 20 µM; 24 h;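 active = AUC reduced over 20% with Padj below 0.05 in at least 2 of 3 replicates; inactive = otherwise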
Akkermansia muciniphila = test system: Akkermansia muciniphila
In short: (§1)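 Gut bacterial monocultures were grown anaerobically at 37 °C in mGAM, starting at OD600 0.05, with 20 µM compound (1% DMSO) in round-bottom 96-well plates under pierced gas-permeable seals. OD600 was read hourly for 24 h. Area under the growth curve (minimum OD set to 0) was normalised to the plate median of DMSO controls, or to row and column medians on the industrial chemical plate. The value is the median of three biological replicates grown on separate days.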

Bacteroides caccae = test system: Bacteroides caccae
In short: as §1

Bacteroides clarus = test system: Bacteroides clarus
In short: as §1

Bacteroides dorei = test system: Bacteroides dorei
In short: as §1

Bacteroides stercoris = test system: Bacteroides stercoris
In short: as §1

[1] = test system: Bacteroides thetaiotaomicron
In short: as §1

Bacteroides uniformis = test system: Bacteroides uniformis
In short: as §1

[2] = test system: Bifidobacterium longum subsp. longum
In short: as §1

Clostridium difficile = test system: Clostridium difficile
In short: as §1

Collinsella aerofaciens = test system: Collinsella aerofaciens
In short: as §1

Measured: growth AUC

CCOP(=S)(OCC)SCSCC
inactive: Akkermansia muciniphila 1.1 | Bacteroides caccae 0.955 | Bacteroides clarus 0.991 | Bacteroides dorei 0.969 | Bacteroides stercoris 0.942 | [1] 0.997 | Bacteroides uniformis 0.986 | [2] 1.01 | Clostridium difficile 1.01 | Collinsella aerofaciens 1.01

COP(N)(=O)SC (stereo not given)
inactive: Akkermansia muciniphila 1.22 | Bacteroides caccae 1.01 | Bacteroides clarus 1.04 | Bacteroides dorei 1.01 | Bacteroides stercoris 1.1 | [1] 1.04 | Bacteroides uniformis 1.03 | [2] 0.989 | Clostridium difficile 1.03 | Collinsella aerofaciens 1.04

CCS(=O)(=O)c1nc2ccccn2c1S(=O)(=O)NC(=O)Nc1nc(OC)cc(OC)n1
inactive: Akkermansia muciniphila 1.1 | Bacteroides caccae 1.02 | Bacteroides clarus 1.02 | Bacteroides dorei 0.993 | Bacteroides stercoris 1 | [1] 0.995 | Bacteroides uniformis 0.989 | [2] 0.928 | Clostridium difficile 1.01 | Collinsella aerofaciens 0.983

CNC(=O)Oc1ccccc1C(C)C
inactive: Akkermansia muciniphila 1.08 | Bacteroides caccae 1.01 | Bacteroides clarus 1.04 | Bacteroides dorei 1.03 | Bacteroides stercoris 1.23 | [1] 1.01 | Bacteroides uniformis 1.01 | [2] 0.965 | Clostridium difficile 1.02 | Collinsella aerofaciens 0.986

COc1cccc(C(=O)NN(C(=O)c2cc(C)cc(C)c2)C(C)(C)C)c1C
inactive: Akkermansia muciniphila 1.14 | Bacteroides caccae 0.966 | Bacteroides clarus 0.996 | Bacteroides dorei 0.933 | Bacteroides stercoris 0.951 | [1] 0.986 | Bacteroides uniformis 0.958 | [2] 0.975 | Clostridium difficile 0.969 | Collinsella aerofaciens 0.92

Clc1ccccc1Cl
inactive: Akkermansia muciniphila 0.952 | Bacteroides caccae 1.02 | Bacteroides clarus 1.02 | Bacteroides dorei 0.992 | Bacteroides stercoris 0.991 | [1] 0.986 | Bacteroides uniformis 1.03 | [2] 1.11 | Clostridium difficile 0.996 | Collinsella aerofaciens 0.975

CCNc1nc(NC(C)C(C)C)nc(SC)n1 (stereo not given)
inactive: Akkermansia muciniphila 0.961 | Bacteroides caccae 1.01 | Bacteroides clarus 0.962 | Bacteroides dorei 1 | Bacteroides stercoris 1.04 | [1] 0.915 | Bacteroides uniformis 0.972 | [2] 0.965 | Clostridium difficile 1 | Collinsella aerofaciens 1.05
